# Records with an inconclusive call do not appear. Calls of active or inactive are those of the source. Unless noted, calls come from the whole dose curve; as a rule, active = well fitted curve in the direction sought with a large enough effect; inconclusive = small, poorly fitted or top-dose-only effect, or another doubt; inactive = no such curve, though single readings can be large; an effect the other way counts as inactive or inconclusive.
# How the values were obtained:
# [1] = target: Peroxisome proliferator-activated receptor delta (Homo sapiens) (UniProt Q03181); experiment: qHTS assay for small molecule agonists of peroxisome proliferator-activated receptor delta signaling (AID 588534; calls by dose curve;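 note: 0% = DMSO basal wells and 100% = positive control agonist at 10 µM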)
# Sequence of Peroxisome proliferator-activated receptor delta (Homo sapiens) (Q03181 whole entry, looked up): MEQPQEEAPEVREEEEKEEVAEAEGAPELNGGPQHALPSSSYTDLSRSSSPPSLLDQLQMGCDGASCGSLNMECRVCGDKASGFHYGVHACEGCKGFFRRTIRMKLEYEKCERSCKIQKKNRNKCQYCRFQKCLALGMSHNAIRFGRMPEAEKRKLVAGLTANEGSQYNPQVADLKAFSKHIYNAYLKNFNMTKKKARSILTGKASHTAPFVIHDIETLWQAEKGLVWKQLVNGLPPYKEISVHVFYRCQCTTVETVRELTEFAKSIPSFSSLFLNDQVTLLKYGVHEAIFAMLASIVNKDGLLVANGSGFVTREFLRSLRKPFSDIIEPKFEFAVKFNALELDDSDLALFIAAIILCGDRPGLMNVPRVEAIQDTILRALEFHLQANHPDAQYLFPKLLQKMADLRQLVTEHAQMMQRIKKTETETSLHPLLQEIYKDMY
# In short: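 Fluorescence from CCF4 substrate cleavage by beta-lactamase reporter, read 2 hrs at RT, measured agonist activity. Compounds were tested with 18 hrs exposure at 37 C. Concentration-response data fitted to Hill equation.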
# [2] = qHTS assay for small molecule antagonists of peroxisome proliferator-activated receptor delta signaling (AID 588535; active = well fitted inhibition curve with a large enough effect in the signal ratio, with a control signal flat, not every such curve was filed as active; the % refers to the signal ratio;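 for max response: cells co-treated with a PPAR-delta agonist as stimulator during compound exposure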); details: HEK293T PPARd-UAS-bla, beta-lactamase FRET ratio, 18 h; 460 nm channel
# In short: (§1)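 HEK293T PPAR-delta-UAS-bla cells, 4000/well, 2% charcoal/dextran FBS; 5 h 37 C; cpd titration; 18 h 37 C; CCF4 2 h RT; FI 460/530 nm; Hill fit → IC50, efficacy.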
# [3] = target: Peroxisome proliferator-activated receptor delta (Homo sapiens) (UniProt Q03181); experiment: as above
# In short: as §1
# [4] = target: Vitamin D3 receptor (Homo sapiens) (UniProt P11473); experiment: qHTS assay for small molecule agonists of vitamin D receptor signaling (AID 588543; calls by dose curve;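 note: 0% = DMSO basal and 100% = reference agonist control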)
# Sequence of Vitamin D3 receptor (Homo sapiens) (P11473 whole entry, looked up): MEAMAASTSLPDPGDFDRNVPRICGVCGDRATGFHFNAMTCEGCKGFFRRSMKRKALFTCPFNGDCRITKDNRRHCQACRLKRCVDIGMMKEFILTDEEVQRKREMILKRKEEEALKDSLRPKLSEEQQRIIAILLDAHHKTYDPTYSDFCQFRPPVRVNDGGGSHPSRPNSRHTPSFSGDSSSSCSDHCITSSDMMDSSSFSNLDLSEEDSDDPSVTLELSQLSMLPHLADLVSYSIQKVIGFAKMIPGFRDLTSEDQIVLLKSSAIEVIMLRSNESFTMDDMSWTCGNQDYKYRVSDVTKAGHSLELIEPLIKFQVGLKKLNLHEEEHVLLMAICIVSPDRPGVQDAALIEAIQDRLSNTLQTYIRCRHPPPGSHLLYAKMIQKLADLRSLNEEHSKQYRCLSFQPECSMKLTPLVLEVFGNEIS
# In short: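 GeneBLAzer VDR-UAS-bla HEK293T cells in 2% charcoal-stripped FBS medium were dosed with compound titrations for 16 h at 37 °C; CCF4 β-lactamase readout (405 nm ex, 460/530 nm em). EC50 and efficacy from Hill fits, normalized to 50 nM calcitriol (100%) and DMSO (0%).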
# [5] = qHTS assay for small molecule agonists of retinoid X receptor alpha signaling (AID 588544; calls by dose curve;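 for activation: 0% = DMSO basal wells and 100% = reference agonist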); details: HEK293T RXRa-UAS-bla, beta-lactamase reporter, 18 h; 530 nm emission
# [6] = target: Retinoic acid receptor RXR-alpha (Homo sapiens) (UniProt P19793); experiment: as above
# Sequence of Retinoic acid receptor RXR-alpha (Homo sapiens) (P19793 whole entry, looked up): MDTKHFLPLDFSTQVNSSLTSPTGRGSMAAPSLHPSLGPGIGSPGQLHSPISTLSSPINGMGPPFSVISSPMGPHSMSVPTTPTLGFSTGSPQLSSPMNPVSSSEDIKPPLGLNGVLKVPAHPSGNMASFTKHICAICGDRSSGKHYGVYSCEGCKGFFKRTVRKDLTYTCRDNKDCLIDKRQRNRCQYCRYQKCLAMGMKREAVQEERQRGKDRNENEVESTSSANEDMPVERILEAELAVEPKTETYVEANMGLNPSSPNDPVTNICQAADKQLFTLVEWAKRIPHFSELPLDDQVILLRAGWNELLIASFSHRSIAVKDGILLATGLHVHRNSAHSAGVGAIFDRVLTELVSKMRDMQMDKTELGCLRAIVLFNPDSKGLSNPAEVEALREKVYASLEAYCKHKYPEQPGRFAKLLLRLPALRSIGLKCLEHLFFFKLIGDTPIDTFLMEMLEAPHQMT
# [7] = target: Thyroid hormone receptor beta (Homo sapiens) (UniProt P10828); experiment: qHTS assay for small molecule agonists of thyroid hormone receptor beta signaling (AID 588545; calls by dose curve)
# Sequence of Thyroid hormone receptor beta (Homo sapiens) (P10828 whole entry, looked up): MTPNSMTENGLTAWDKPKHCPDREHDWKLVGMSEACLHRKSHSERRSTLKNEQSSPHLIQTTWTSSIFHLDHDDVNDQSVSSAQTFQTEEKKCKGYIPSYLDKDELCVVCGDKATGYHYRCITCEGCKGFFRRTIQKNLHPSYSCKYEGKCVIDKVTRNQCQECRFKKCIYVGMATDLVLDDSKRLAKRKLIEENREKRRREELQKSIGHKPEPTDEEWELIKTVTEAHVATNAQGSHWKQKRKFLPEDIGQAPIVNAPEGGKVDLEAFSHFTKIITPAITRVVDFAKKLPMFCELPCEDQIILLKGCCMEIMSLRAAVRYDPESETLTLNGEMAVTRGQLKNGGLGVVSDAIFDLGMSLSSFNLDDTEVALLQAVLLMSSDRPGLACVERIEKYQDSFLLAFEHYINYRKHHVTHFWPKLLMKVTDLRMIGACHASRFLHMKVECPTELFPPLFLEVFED
# In short: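 In this cell-based screen, titrated compounds act on HEK 293 cells held in medium with 2% charcoal/dextran FBS, NEAA and pyruvate for 18 hrs at 37 C. Responses are expressed relative to T3 (10 nM) as 100% and basal DMSO as 0%.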
# [8] = qHTS assay for small molecule antagonists of retinoid X receptor alpha signaling (AID 588546; active = well fitted inhibition curve with a large enough effect in the signal ratio, with a control signal flat, not every such curve was filed as active; the % refers to the signal ratio;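 note: cells stimulated with 9-cis-retinoic acid as agonist; % is set by controls: 0 for no effect and ±100 for the full control effect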); details: HEK293T RXRa-UAS-bla, beta-lactamase ratio, antagonist mode; measured here: W530 green channel, cytotoxicity proxy
# In short: (§2)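 Beta-lactamase reporter inhibition, read as CCF4 fluorescence ratio (ex 405, em 460/530 nm) after 2 h at RT. HEK293T UAS-bla cells, 2500/well, were stimulated with 9-cis-RA at 500 or 100 nM final alongside test compound for 18 h at 37 C.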
# [9] = target: Retinoic acid receptor RXR-alpha (Homo sapiens) (UniProt P19793); experiment: as above; details: HEK293T RXRa-UAS-bla, beta-lactamase ratio, antagonist mode
# In short: as §2
# [10] = target: Thyroid hormone receptor beta (Homo sapiens) (UniProt P10828); experiment: qHTS assay for small molecule antagonists of thyroid hormone receptor beta signaling (AID 588547; active = well fitted inhibition curve with a large enough effect in the signal ratio, with a control signal flat, not every such curve was filed as active; the % refers to the signal ratio;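 note: cells stimulated with 0.4 nM T3 agonist during compound exposure; % is set by controls: 0 for no effect and ±100 for the full control effect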); details: TR-UAS-bla HEK293, beta-lactamase ratio, antagonist mode, 18 h
# In short: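 Inhibition of T3-driven (0.4nM final) beta-lactamase reporter activity was measured over 0.59 nM to 92 uM compound after 18 h at 37 C. The cells were GripTite HEK293 TR-UAS-bla in charcoal/dextran-stripped serum, with CCF4 ratio read-out and IC50 from Hill fits.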
# [11] = qHTS assay for small molecule activators of the p53 signaling pathway (AID 651743; active = well fitted activation curve with a large enough effect in the signal ratio, not every such curve was filed as active; the % refers to the signal ratio; note: % of control where 0% means no effect); details: HCT-116 p53RE-bla, beta-lactamase FRET ratio, 16 h; activation: stronger effect = higher value
# In short: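 Read-out is fluorescence intensity from the LiveBLAzer B/G FRET substrate, added for 2 hours at room temperature after HCT-116 p53RE-bla cells had been incubated with compounds for 16 hours at 37 C.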
# [12] = qHTS assay for small molecule activators of the nuclear factor-kappa B (NF-kB) signaling pathway (AID 651749; active = well fitted activation curve with a large enough effect in the signal ratio; the % refers to the signal ratio; note: % of control where 0% means no effect); details: NF-kB-bla ME-180 cells, beta-lactamase FRET ratio, 16 h; activation: stronger effect = higher value
# In short: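 Readout: beta-lactamase reporter driven by an NF-kB response element, detected fluorescently as loss of FRET. Cells were the ME-180 line, treated 16 hr at 37C with pin-transferred compound.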
# [13] = qHTS assay for environmental chemicals that activate the Aryl hydrocarbon Receptor (AhR) signaling pathway (AID 651777); details: 1A2-DRE human hepatoma cells, luciferase, 24 h; activation: stronger effect = higher value; note: % of control where 0% means no effect; nearly all actives have a fitted effect of over 15% in size
# In short: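 1A2-DRE human hepatoma reporter line; 1,200 cells/well; cmpd or DMSO 24 h, 37 C/5% CO2; One-Glo 30 min RT; luciferase lum.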
# [14] = target: Peroxisome proliferator-activated receptor alpha (Homo sapiens) (UniProt Q07869); experiment: qHTS assay for small molecule agonists of the peroxisome proliferator-activated receptor alpha (PPARalpha) signaling pathway (AID 651778); details: PathHunter PPARalpha complementation, chemiluminescence, 6 h; max response: stronger effect = higher value; note: % of control where 0% means no effect
# Sequence of Peroxisome proliferator-activated receptor alpha (Homo sapiens) (Q07869 whole entry, looked up): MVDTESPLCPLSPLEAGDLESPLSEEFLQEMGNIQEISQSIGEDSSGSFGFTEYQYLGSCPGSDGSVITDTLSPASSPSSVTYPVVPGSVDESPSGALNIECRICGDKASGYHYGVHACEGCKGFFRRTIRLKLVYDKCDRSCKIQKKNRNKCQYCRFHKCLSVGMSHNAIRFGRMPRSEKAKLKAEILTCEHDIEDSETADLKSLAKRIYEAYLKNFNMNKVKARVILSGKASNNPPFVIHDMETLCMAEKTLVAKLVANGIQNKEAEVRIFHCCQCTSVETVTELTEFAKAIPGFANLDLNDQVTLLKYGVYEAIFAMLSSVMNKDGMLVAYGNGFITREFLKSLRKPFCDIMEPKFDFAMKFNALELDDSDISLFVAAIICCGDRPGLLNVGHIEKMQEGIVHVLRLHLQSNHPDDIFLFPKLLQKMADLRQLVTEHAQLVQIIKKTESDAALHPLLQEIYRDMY
# In short: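 Chemiluminescence from complemented enzyme reported PPARalpha activation in cells after 6 hr of compound treatment at 37 C. The detection reagent was incubated for 60 min at room temperature, and compounds were scored as agonists.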
# [15] = qHTS assay for small molecule agonists of the antioxidant response element (ARE) signaling pathway measured by Nrf2-dependant transcriptional activity (AID 720636; active = well fitted curve in the direction sought with a large enough effect in the repeat runs; an effect the other way counts as inactive or inconclusive;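 note: HepG2 cells with an ARE-driven luciferase reporter; % of control where 0% means no effect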)
# In short: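 Cells: ARE-luc HepG2 with Nrf2-responsive luciferase. Medium contained 1% dialyzed FBS. Compound exposure lasted 16 hr at 37 C and 5% CO2, followed by ONE-Glo luciferase detection.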
# [16] = qHTS assay for small molecule agonists of the antioxidant response element (ARE) signaling pathway measured by Nrf2-dependant transcriptional activity - cell viability counter screen (AID 720653; active = well fitted curve in the direction sought with a large enough effect in the repeat runs; an effect the other way counts as inactive or inconclusive; note: % is set by controls: 0 for no effect and ±100 for the full control effect); details: ARE-bla HepG2 viability, CellTiter-Glo ATP luminescence, 16 h; max response: stronger effect = lower value
# In short: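 Cytotoxicity counter screen: intracellular ATP quantified by CellTiter-Glo luminescence in the same ARE-bla HepG2 plates, after 16 h compound exposure and a 2 h beta-lactamase substrate step.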
# [17] = qHTS assay for cell viability of HEK293 cells (AID 743288); details: ATP luminescence (CellTiter-Glo), 18 h; max response: stronger effect = lower value; note: % is set by controls: 0 for no effect and ±100 for the full control effect; nearly all actives have a fitted effect of over 50% in size
# In short: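 Parental HEK293 cells were seeded at 2,000 cells/well, rested at least 5 h at 37 C, then exposed to compounds in DMSO for 18 h at 37 C. Viability was read as ATP-dependent luciferase luminescence after 30 min at room temperature.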
# [18] = qHTS assay for cell viability of the p53RE-bla HCT-116 cell line (AID 743292); note: % is set by controls: 0 for no effect and ±100 for the full control effect; nearly all actives have a fitted effect of over 55% in size
# In short: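 HCT-116 p53RE-bla cells seeded 4,000/well; 5 h at 37 C; compound (DMSO) added; 16 h at 37 C; CellTiter-Glo added, 30 min RT; luminescence read.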
# [19] = qHTS assay for small molecule activators of the human pregnane X receptor (PXR) signaling pathway (AID 720659; call rule not given here; note: 0% is about no effect)
# [20] = target: Cytochrome P450 3A4 (Homo sapiens) (UniProt P08684); experiment: qHTS Assay for Inhibitors and Substrates of Cytochrome P450 3A4 (AID 884); note: potency is the fitted concentration of half-maximal effect; nearly all actives have a fitted effect of over 50% in size
# Sequence of Cytochrome P450 3A4 (Homo sapiens) (P08684 whole entry, looked up): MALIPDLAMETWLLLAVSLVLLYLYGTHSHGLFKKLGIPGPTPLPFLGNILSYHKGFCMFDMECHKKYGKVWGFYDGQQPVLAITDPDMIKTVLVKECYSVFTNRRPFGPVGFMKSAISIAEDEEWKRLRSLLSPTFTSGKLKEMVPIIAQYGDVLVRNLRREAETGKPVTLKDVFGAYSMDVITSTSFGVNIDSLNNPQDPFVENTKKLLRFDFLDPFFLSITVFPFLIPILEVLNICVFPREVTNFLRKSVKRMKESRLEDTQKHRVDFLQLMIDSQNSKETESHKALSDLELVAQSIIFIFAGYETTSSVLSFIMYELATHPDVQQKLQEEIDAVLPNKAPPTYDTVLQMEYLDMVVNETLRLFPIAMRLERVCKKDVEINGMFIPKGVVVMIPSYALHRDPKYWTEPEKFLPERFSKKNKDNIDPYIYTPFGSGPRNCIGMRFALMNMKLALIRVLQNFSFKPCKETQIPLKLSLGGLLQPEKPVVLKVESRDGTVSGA
# In short: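 20 nM human CYP3A4 with 25 uM Luciferin-PPXE (at KM) in 200 mM KPO4, preincubated 10 min with compound; NADPH regeneration started a 60 min RT reaction. Luciferin detected by luminescence, normalized to 57 uM ketoconazole as full inhibition.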
# [21] = MultiTox-Fluor Cytotoxicity Assay - LYMP1-002 - Dead Cells (AID 960); note: potency is the fitted concentration of half-maximal effect; nearly all actives have a fitted effect of over 60% in size
# In short: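 LYMP1-002 cells 2500/well; 5 hr 37 C pre-incubation; compound 16 hr 37 C; MultiTox-Fluor reagent 60 min RT; dead-cell fluor Ex/Em 485/520. Norm. to DMSO (0%) vs 15 uM tetraoctylammonium bromide (100%); Hill AC50.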
# [22] = Cell Viability - LYMP2-004 (AID 966);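 note: plate controls were DMSO only for no effect and tetraoctylammonium bromide control for full effect; nearly all actives have a fitted effect of over 65% in size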
# In short: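 Cells seeded 2500/well, rested 5 hr at 37 C, dosed across a concentration series, incubated 24 hr at 37 C, then CellTiter-Glo added for 30 min at room temperature and luminescence read. Hill fitting gave AC50.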
# [23] = Cell Viability - LYMP2-025 (AID 976);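 note: plate controls were DMSO only for no effect and tetraoctylammonium bromide control for full effect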
# In short: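 Seed 2500 LYMP2-025 cells/well; 5 hr at 37 C; add compound; 24 hr at 37 C; add CellTiter-Glo; 30 min RT; read luminescence. AC50 from Hill-modelled concentration-response.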
# [24] = S16 Schwann cell PMP22 intronic element beta-lactamase assay (AID 624044; calls by dose curve;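 note: 0% = DMSO and -100% = potassium clavulanate positive control; nearly all actives have a fitted effect of over 15% in size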); details: S16 rat Schwann cells, PMP22 element beta-lactamase FRET, 24 h; ratio activity, negative = inhibition: at 38.3 µM (top of the series)
# In short: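 Rat S16 Schwann cells with beta-Lac driven by a PMP22 intronic element, compound-treated 24 h at 37 °C. LiveBLAzer FRET B/G read: 460 nm normalized to potassium clavulanate vs DMSO; 535 nm FRET as viability; concentration-effect curves classified.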
compound,measurement,setting,value
CC(C1CC1)C(O)(Cn1cncn1)c1ccc(Cl)cc1 (stereo unspecified),outcome,[1],inactive
same,max response,[2],49.1%
same,Potency,[3],inactive
same,outcome,[4],inactive
same,max response,[5],4.53%
same,Potency,[6],inactive
same,Potency,[7],inactive
same,max response,[8],-3.3%
same,max response,[9],-4.42% (inactive)
same,activity change % (negative = inhibition),[10],-18.1% (inactive)
same,activation,[11],-2.39% (inactive)
same,activation,[12],-1.89% (inactive)
same,activation,[13],1.13% (inactive)
same,max response,[14],-1.34% (inactive)
same,Potency,[15],inactive
same,max response,[16],-0.0614% (inactive)
same,max response,[17],-14% (inactive)
same,Potency,[18],inactive
same,outcome,[19],inactive
NC(=O)CCCCC(N)=O,outcome,[1],inactive
C=CCn1c(=O)n(CC=C)c(=O)n(CC=C)c1=O,Potency,[20],10 µM (active)
O=C1c2c(O)ccc([N+](=O)[O-])c2C(=O)c2c([N+](=O)[O-])ccc(O)c21,Potency,[20],7.94 µM (active)
COc1ccc(N=[N+]([O-])c2ccc(OC)cc2)cc1,Potency,[21],25.1 µM (active)
Cc1ccccc1,Potency,[22],inactive
same,Potency,[23],inactive
same,Potency,[24],inactive

# From PubChem BioAssay (NCATS)
